From PubChem BioAssay (Tox21) come the findings set out here.

Values joined by “and” are separate entries in the source; they are usually repeats but may differ in a detail not shown here. Equal values may be shown once. Unmarked numbers belong to inactive results. Results filed as inconclusive are left out. Active and inactive are the calls of the source. Unless noted, calls come from the whole dose curve; as a rule, active = well fitted curve in the direction sought with a large enough effect in the repeat runs; inconclusive = weak or mixed curves; inactive = no such curve, though single readings can be large; an effect the other way counts as inactive or inconclusive.

Assay [1] is described as follows: qHTS assay to identify small molecule antagonists of the estrogen related receptor (ERR) signaling pathway from Tox21 library - cell viability counter screen (AID 1224834). Note: nearly all actives have a fitted effect of over 30% in size. The method, boiled down: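 Cytotoxicity of test substances is gauged in the same ERR cells used for the antagonist screen, after 17.5 h of compound treatment at 37 C, by CellTiter-Fluor fluorescence measured after 30 min.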

Assay [2] concerns the target Luciferin 4-monooxygenase (Photinus pyralis) (UniProt P08659). The experiment in a line: qHTS assay to identify small molecule inhibitors of firefly luciferase (AID 1224835). Note: nearly all actives have a fitted effect of over 25% in size. The method, boiled down: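 Biochemical qHTS: compounds run as interplate titrations against purified firefly enzyme, with D-luciferin and ATP each at its KM concentration. Light output recorded by CCD imaging.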
In general terms: qHTS replaces the single test concentration by a dilution series.

A short description of assay [3]: qHTS assay to identify small molecule agonists of the constitutive androstane receptor (CAR) signaling pathway - cell viability counter screen (AID 1224836). Note: nearly all actives have a fitted effect of over 45% in size. The method, boiled down:
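Double-stable HepG2 hepatoma cells (hCAR plus CYP2B6-2.2kb) are treated for 23 h at 37 C with test compounds in 15-point concentration series. PK11195 at 0.75 uM final is co-added. Cell viability is quantified by CellTiter-Fluor.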

Assay [4] can be described thus: qHTS assay to identify small molecule antagonists of the constitutive androstane receptor (CAR) signaling pathway - cell viability counter screen (AID 1224837). Note: nearly all actives have a fitted effect of over 45% in size. The method, boiled down: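 Multiplexed cytotoxicity read-out for the CAR antagonist screen: double-stable HepG2-CYP2B6-hCAR cells co-treated with 50 nM CITCO (final) and compound over 15 concentrations, incubated 23 hr, then assessed by CellTiter-Fluor fluorescence.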

Assay [5] addresses Nuclear receptor subfamily 1 group I member 3 (Homo sapiens) (UniProt Q14994). Description: qHTS assay to identify small molecule antagonists of the constitutive androstane receptor (CAR) signaling pathway (AID 1224838). Note: nearly all actives have a fitted effect of over 40% in size. The method, boiled down:
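Compounds were titrated across 15 concentrations onto HepG2 cells double-stably expressing hCAR and a CYP2B6-2.2kb reporter, together with 50 nM CITCO (final). After 24 h at 37 C, luciferase activity was measured by luminescence.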

Assay [6] has the same target. The experiment in a line: qHTS assay to identify small molecule agonists of the constitutive androstane receptor (CAR) signaling pathway (AID 1224839).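 Note: HepG2 cells stably carrying human CAR and a CYP2B6 luciferase reporter; nearly all actives have a fitted effect of over 15% in size.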 The method, boiled down:
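Readout: firefly luciferase luminescence via ONE-Glo. System: HepG2 double-stable for hCAR and CYP2B6-2.2kb. Conditions: 15-point compound titration, PK11195 at 0.75 uM final, 24 h incubation.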

A short description of assay [7]: qHTS assay to identify small molecule antagonists of the estrogen related receptor signaling pathway with the pleiotropic PPARgamma coactivator (PGC) from Tox21 10K library - cell viability counter screen (AID 1224840; active = well fitted cell-killing curve with a large enough effect in the repeat runs, not every such curve was filed as active; note: nearly all actives have a fitted effect of over 40% in size). The method, boiled down:
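Step one, plate 2,000 PGC/ERR cells per well; step two, incubate 6 h at 37 C/5% CO2; step three, pin-transfer compounds; step four, incubate 17.5 h; step five, add CellTiter-Fluor and read fluorescence after 30 min.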

A short description of assay [8]: qHTS assay to identify small molecule agonists of H2AX (AID 1224845; active = well fitted activation curve with a large enough effect in the signal ratio in the repeat runs, not every such curve was filed as active; the % refers to the signal ratio). The method, boiled down: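 Wild-type CHO-K1 cells, plated overnight, exposed 3hr at 37C to 15 concentrations (0.76% DMSO final). Lysed, then HTRF anti-pH2AX (S139) cryptate and anti-H2AX-d2 antibodies, 24 hr room temperature; 665/620 nm emission read.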
Assay [9] is described as follows: qHTS assay to identify small molecule agonists of H2AX - cell viability counter screen (AID 1224847; calls by dose curve; note: top concentration of the series differs between compounds; nearly all actives have a fitted effect of over 30% in size). The method, boiled down: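 For this counter screen, overnight-attached CHO-K1 cells received test compounds (15 concentrations, 0.76% DMSO final); 3 hr later at 37C, CellTiter-Glo reagent was added and luminescence recorded after 30 min at room temperature.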
Assay [10] is described as follows: qHTS RealTime-Glo MT Cell Viability Assay in HepG2 cells - 24 hour (AID 1224867). Note: nearly all actives have a fitted effect of over 50% in size. The method, boiled down: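 Viability was tracked continuously by NanoLuc luminescence from prosubstrate reduced by living HepG2 cells, at successive time points over 40 h of compound exposure. Cells with reagent were preincubated 5 h at 37 °C before compound addition.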
The nature of assay [11]: qHTS RealTime-Glo MT Cell Viability Assay in HepG2 cells - 40 hour (AID 1224870). Note: nearly all actives have a fitted effect of over 50% in size. The method, boiled down: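 HepG2 cells (600/well) mixed with RealTime-Glo MT reagent, settled 5 h at 37 C/5% CO2 before compound addition. Nonlytic NanoLuc luminescence from viable-cell prosubstrate reduction read repeatedly during 40 h treatment at 37 C.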
Assay [12] in a line: qHTS assay to identify small molecule antagonists of the estrogen related receptor signaling pathway with the pleiotropic PPARgamma coactivator (PGC) from Tox21 10K library (AID 1224841; call rule not given here; note: actives are mostly falling curves and most rising ones were filed inactive; nearly all actives have a fitted effect of over 50% in size; note: potency is the fitted concentration of half-maximal effect). The method, boiled down: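 Antagonism in this quantitative HTS is taken from loss of luciferase signal in PGC/ERR cells. Cells (2,000/well) are treated with compounds in DMSO after a 6 h settling period and read by One-Glo luminescence after 18 h.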

A short description of assay [13]: qHTS assay to identify small molecule agonists of the estrogen related receptor signaling pathway with the pleiotropic PPARgamma coactivator (PGC) from Tox21 10K library (AID 1224842). Note: nearly all actives have a fitted effect of over 15% in size. Summed up: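 PGC/ERR reporter cell line, 2,000 cells per well, incubated 6 h at 37 C before 23 nL compound in DMSO was added. After 18 h at 37 C, One-Glo luminescence read following 30 min at room temperature.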

Assay [14] concerns the target Thyrotropin receptor (Homo sapiens) (UniProt P16473). The experiment in a line: qHTS assay to identify small molecule agonists of the thyroid stimulating hormone receptor (TSHR) signaling pathway (AID 1224843; calls by dose curve; note: nearly all actives have a fitted effect of over 45% in size). Summed up: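 Steps: seed 800 TSHR-HEK293 cells per well; add test compound and hold 30 min at ambient temperature; dispense cAMP-d2 then anti-cAMP cryptate; incubate 1 h at ambient; measure fluorescence intensity.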

Assay [15] is described as follows: qHTS assay to identify small molecule agonists of the hypoxia (HIF-1) signaling pathway - cell viability counter screen (AID 1224844; calls by dose curve; note: nearly all actives have a fitted effect of over 50% in size). The method, boiled down: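 Tox21 10K compounds were added to HRE-bla ME-180 cells (0.5% dialyzed FBS) and incubated 17 hrs at 37C; ATP-based CellTiter-Glo luminescence then reported cell viability in the same wells.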
A short description of assay [16]: qHTS assay to identify small molecule agonists of the hypoxia (HIF-1) signaling pathway (AID 1224846; active = well fitted activation curve with a large enough effect in the signal ratio in the repeat runs, not every such curve was filed as active; the % refers to the signal ratio). Summed up:
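Steps: seed ME-180 HRE-bla cells (2,000/well, 0.5% dialyzed FBS); incubate 5 hrs at 37C; pin-transfer compounds or DMSO; incubate 17 hrs; add LiveBLAzer B/G substrate CCF4-AM; measure reporter activation by FRET.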

Assay [17] is described as follows: qHTS assay to identify small molecule antagonists of the estrogen related receptor (ERR) signaling pathway from Tox21 library (AID 1224848). Note: nearly all actives have a fitted effect of over 50% in size. The method, boiled down:
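Luminescent reporter read-out (ONE-Glo) from NTP's ERR cell line after 18 h treatment at 37 C with DMSO-dissolved Tox21 compounds; cells pre-plated 6 h beforehand at 2,000 per well.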

A short description of assay [18]: qHTS assay to identify small molecule agonists of the estrogen related receptor (ERR) signaling pathway from Tox21 library (AID 1224849; calls by dose curve; note: nearly all actives have a fitted effect of over 15% in size). The note with it: ERR reporter cell line, ONE-Glo luciferase, 18 h; at 92.4 µM (top of the series) unless noted. Summed up: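 Agonist signal is luciferase luminescence from an ERR reporter cell line treated 18 h at 37 C with DMSO-dissolved compounds, read 30 min after ONE-Glo addition at room temperature.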

Assay [19] in a line: qHTS RealTime-Glo MT Cell Viability Assay in HEK293 cells - 32 hour (AID 1224868). The method, boiled down: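 Viability tracked continuously by luminescence as live cells reduce a prosubstrate for NanoLuc; HEK293 cells preincubated 5 h, compound-treated at 37 C, and read at 0, 8, 16, 24, 32 and 40 h.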
A short description of assay [20]: A CellTox Green Cytotoxicity Assay to monitor cytotoxicity in HEK293 cells - 0 hour (AID 1224869). Note: nearly all actives have a fitted effect of over 50% in size. The method, boiled down: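 Cytotoxicity was tracked continuously in HEK293 cells by a DNA-binding dye excluded from viable cells. Compounds were transferred in DMSO 5 h after seeding; fluorescence was recorded at intervals up to 40 h.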
% is set by controls: 0 for no effect and ±100 for the full control effect.

Thyrotropin receptor (Homo sapiens), sequence (P16473 whole entry, looked up): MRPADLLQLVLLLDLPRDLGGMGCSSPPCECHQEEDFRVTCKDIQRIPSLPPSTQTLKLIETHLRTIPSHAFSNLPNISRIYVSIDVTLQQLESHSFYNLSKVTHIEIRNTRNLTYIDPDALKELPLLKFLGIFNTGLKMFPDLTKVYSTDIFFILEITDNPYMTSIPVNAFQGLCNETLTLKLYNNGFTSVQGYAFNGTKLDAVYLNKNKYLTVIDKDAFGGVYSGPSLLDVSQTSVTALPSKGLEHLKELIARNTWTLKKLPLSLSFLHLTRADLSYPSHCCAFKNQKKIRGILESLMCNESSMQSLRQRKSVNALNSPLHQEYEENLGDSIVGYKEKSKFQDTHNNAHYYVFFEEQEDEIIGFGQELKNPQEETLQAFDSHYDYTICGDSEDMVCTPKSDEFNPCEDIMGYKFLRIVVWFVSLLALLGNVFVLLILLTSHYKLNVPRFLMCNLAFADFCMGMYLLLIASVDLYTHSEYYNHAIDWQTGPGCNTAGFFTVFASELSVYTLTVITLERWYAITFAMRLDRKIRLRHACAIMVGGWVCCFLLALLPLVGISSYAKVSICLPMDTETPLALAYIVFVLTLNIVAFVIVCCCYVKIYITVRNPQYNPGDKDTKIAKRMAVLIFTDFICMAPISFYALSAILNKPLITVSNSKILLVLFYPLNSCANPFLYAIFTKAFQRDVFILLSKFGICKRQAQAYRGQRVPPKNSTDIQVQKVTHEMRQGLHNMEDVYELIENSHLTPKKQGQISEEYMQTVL
Luciferin 4-monooxygenase (Photinus pyralis), sequence (P08659 whole entry, looked up): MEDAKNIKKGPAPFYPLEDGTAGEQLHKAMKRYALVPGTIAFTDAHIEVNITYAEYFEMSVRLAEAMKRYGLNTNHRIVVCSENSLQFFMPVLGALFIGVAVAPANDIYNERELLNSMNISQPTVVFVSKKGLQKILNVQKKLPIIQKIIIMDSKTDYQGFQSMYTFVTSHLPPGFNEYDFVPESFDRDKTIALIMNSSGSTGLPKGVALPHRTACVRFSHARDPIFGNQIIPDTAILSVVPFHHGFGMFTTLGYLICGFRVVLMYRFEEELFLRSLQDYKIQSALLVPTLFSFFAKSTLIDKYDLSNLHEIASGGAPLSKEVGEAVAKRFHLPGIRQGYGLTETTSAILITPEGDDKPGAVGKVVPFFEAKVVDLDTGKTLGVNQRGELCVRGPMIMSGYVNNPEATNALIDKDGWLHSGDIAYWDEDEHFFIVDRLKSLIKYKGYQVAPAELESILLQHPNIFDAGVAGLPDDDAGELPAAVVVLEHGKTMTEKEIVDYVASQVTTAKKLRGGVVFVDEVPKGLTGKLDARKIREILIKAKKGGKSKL
Nuclear receptor subfamily 1 group I member 3 (Homo sapiens), sequence (Q14994 whole entry, looked up): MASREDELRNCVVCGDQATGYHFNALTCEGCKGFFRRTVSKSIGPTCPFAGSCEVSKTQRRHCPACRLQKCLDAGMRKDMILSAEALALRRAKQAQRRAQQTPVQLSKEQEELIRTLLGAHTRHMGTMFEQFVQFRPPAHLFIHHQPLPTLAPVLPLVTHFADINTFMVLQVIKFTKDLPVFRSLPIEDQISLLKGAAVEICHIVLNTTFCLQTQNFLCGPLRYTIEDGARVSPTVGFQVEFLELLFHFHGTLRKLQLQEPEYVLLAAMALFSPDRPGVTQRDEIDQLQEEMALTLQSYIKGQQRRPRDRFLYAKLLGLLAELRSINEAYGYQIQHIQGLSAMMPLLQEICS

For the compound `CCOC(=O)CC(=O)CCl`, the Potency entry in assay [1], in assay [2], in assay [3], in [4], in assay [5] and in assay [6] was “inactive” each time. Further, the Potency entry in [7], in assay [8], in assay [9], in [10] and in [11] was “inactive” throughout.
Regarding `C=CC(=O)N(C)C`, the Potency entry in [1], in assay [2], in [3], in assay [4], in assay [7] and in assay [13] was “inactive” throughout. Moreover, the Potency result in assay [14], in [15], in assay [8], in assay [9], in assay [17] and in assay [10] was “inactive” in each case. The Potency result in assay [19] and in [20] was “inactive” throughout. Besides, in assay [12], the Potency is 27.3 µM (active). Besides, the result in assay [16] was inactive. The activity change, positive = activation in [18] was -4.19%.
For the compound `CCc1ccccc1C`, the Potency entry in assay [1], in [2], in [3], in [4], in assay [7] and in assay [12] was “inactive” throughout. In addition, the Potency entry in assay [13], in assay [14], in assay [15], in assay [8], in assay [17] and in [10] was “inactive” each time. Also, the Potency result in assay [19], in assay [20] and in [11] was “inactive” in each case. For the same compound, the outcome in assay [16] was inactive. In addition, in assay [18], the activity change, positive = activation is 0.837%.
As for `N#Cc1ccccc1N`, the Potency entry in assay [1], in [2], in [3], in assay [4], in [5] and in assay [6] was “inactive” each time. For the same compound, the Potency entry in assay [7], in assay [14], in assay [8], in assay [10], in [19] and in [11] was “inactive” each time. In assay [16], the result was inactive. Further, the activity change, positive = activation in [18] is -12.6%.
For `CCOC(=O)OC1=C(c2cc(C)ccc2C)C(=O)NC12CCC(OC)CC2` (stereo not given), the Potency entry in [1], in assay [2], in assay [3], in assay [4], in assay [5] and in [6] was “inactive” in each case. For the same compound, the Potency result in assay [7], in [15], in [8], in [9], in assay [10] and in [19] was “inactive” each time. Further, the Potency result in assay [20] and in assay [11] was “inactive” throughout. In assay [16], the compound was called inactive.
As for `O=C/C(Cl)=C(/Cl)C(=O)O`, the Potency entry in [1], in assay [2], in [3], in assay [5], in assay [6] and in assay [7] was “inactive” in each case. For the same compound, the Potency entry in assay [12], in assay [13], in [14], in assay [9], in assay [17] and in assay [10] was “inactive” in each case. Moreover, the Potency result in assay [20] and in assay [11] was “inactive” in each case. Besides, the activity change, positive = activation in [18] is -23.8% and 0.311%.
`N#CCCO`: the Potency entry in [1], in assay [2], in assay [3], in assay [4], in [7] and in [8] was “inactive” each time. Moreover, the Potency entry in assay [9], in assay [10], in assay [19] and in assay [11] was “inactive” in each case. The result in [16] was inactive.
